According to ChEMBL document CHEMBL3988442, “University of Dundee, Small-Polar-MMV Screening Library” (2021):
Hit rate of the full screen: of about 48,000 compounds, about 13,000 (27%) showed an effect of 50% or more. This is one part of the list.

These compounds were tested on Wolbachia pipientis (assay: Anti-Wolbachia Cell-Based Screen). Conditions: 5 µM.
Assay type: functional
Set-up: scale not given: in the data most compounds retested in dose-response had high values

| SMILES | Percent Effect [%] |
| --- | --- |
| CC(C)[C@H]1COC(=O)N1CC(=O)N(C)CCCn1cccn1 | -1.545 |
| O=C1Nc2ccccc2CN(CC2CCCC2)C12CCNC2 (stereo not drawn) | 101.1 |
| O=C(c1ccc2c(c1)CCO2)N1CCN(c2ccc(Cl)cn2)CC1 | 6.232 |
| Cc1n[nH]c(C)c1CCN(C)C(=O)c1ccc(CN2CCCCC2)cc1 | -26.72 |
| CCN(Cc1ccncc1)C(=O)c1cc(C)c(C)c(S(N)(=O)=O)c1 | 3.273 |
| Cc1cnn(CC(C)NCC(=O)NCCc2cccs2)c1 (stereo not drawn) | -55.8 |
| COCc1nc(N2CCC(CCO)CC2)c2cnn(C)c2n1 | -4.999 |
| CC(NCCCn1ccnc1)c1ccc(N2CCOC2=O)cc1 (stereo not drawn) | -1.07 |
| Cc1c(CNCc2nn(-c3ccccc3)c3c2CCC3)cc(C#N)n1C | -12.67 |
| CCN(CC1CCOC1)C(=O)c1ccc(N2CCOCC2)c(F)c1 (stereo not drawn) | 110.6 |
| O=C(O)C(F)(F)F.O=C(O)C(F)(F)F.c1cnc(NCc2ncn3c2CN(Cc2cccnc2)CCC3)nc1 | 4.407 |
| Cc1cnc(CN2CCN(C(C)c3nc(C4CC4)no3)CC2)cn1 (stereo not drawn) | 13.95 |
| COCCOc1ncccc1C(=O)N1CCCC1Cn1cc(C)cn1 (stereo not drawn) | 71.82 |
| CS(=O)(=O)N1CC[C@H](c2nc3ccc(C(F)(F)F)cc3[nH]2)C1 | 11.72 |
| CCc1ccc(C2c3nc[nH]c3CCN2Cc2nccn2CC)nc1 (stereo not drawn) | 105 |
| N#Cc1nccnc1N1CCN(CCOCc2ccccc2)CC1 | 4.216 |
| Cc1cc(F)ccc1NS(=O)(=O)c1cc2c(c(C(=O)O)c1)OCCO2 | 118 |
| O=C(c1ccncc1)N1C[C@@H]2CC[C@H](C1)N(C(=O)C1CCCC1)C2 | 23.43 |
| CNc1ncc(CN(C)C(=O)c2cccc(CC3CCNCC3)c2)cn1 | 3.587 |
| CNc1cc(C(=O)N(C)Cc2cc(-c3cccs3)n[nH]2)ccn1 | 11.01 |
| CCN(CC)S(=O)(=O)N1CCCC1c1nnc2n1CCN(C)CC2 (stereo not drawn) | 109.2 |
| Cc1nnc(C(C)Nc2cccc(COCCOC(C)C)c2)o1 (stereo not drawn) | -13.05 |
| CN(Cc1cc(C(C)(C)C)n[nH]1)C(=O)c1ccc2nccn2c1 | 54.27 |
| CC(C)(C)Cc1noc2ncc(C(=O)N3CCSCC3)cc12 | -2.131 |
| COc1c(CNCc2cccc(C(=O)N(C)C)c2)c(C)nn1C | 120.7 |
| CC(C)(C)c1ccc(=O)n(CN2CCCC(C(F)(F)F)C2)n1 (stereo not drawn) | -4.138 |

| SMILES | Percent Effect [%] |
| --- | --- |
| Cc1ccc(CNC(=O)C2CCN(C(=O)c3ccccc3)CC2)n1C | -7.91 |
| CC(NCc1ccc(OCC(N)=O)cc1)c1ccc2c(c1)CCCC2 (stereo not drawn) | -9.081 |
| Cc1csc(CCNC(=O)c2cc3c(nc2O)CCC(C)C3)n1 (stereo not drawn) | -7.199 |
| COc1ccc(C)cc1CNC(=O)C1=NN(c2ccccc2)C(=O)CN1 | 14.16 |
| Cc1occc1CN(C)C(=O)Nc1ccc(=O)n(C)c1 | 5.737 |
| O=C(N1CCCC1)N1CCCC(c2nccn2Cc2ccncc2)C1 (stereo not drawn) | 19.93 |
| COCCOc1ccc(NC(=O)N(C)Cc2ccsc2)cn1 | -6.376 |
| CCN1CC[C@@H]2OC[C@H](C(=O)NCc3cccs3)C[C@@H]2C1 | 91.2 |
| COc1cc(N2CC3(CCN(S(=O)(=O)C4CC4)C3)C2)ncn1 | -10.78 |
| COc1ccccc1C(=O)Nc1ccc([C@@H](O)[C@H]2COCC(=O)N2)cc1 | -5.781 |
| CC(C)(C)CCN1CCN(c2snc(Cl)c2C#N)CC1 | -4.564 |
| CC(C)(C)c1cc(NC(=O)CN2CCCCC2Cn2cncn2)on1 (stereo not drawn) | -6.385 |
| CCCc1cc(=O)[nH]c2nnc(SCC(=O)OCC)n12 | 11 |
| COCC(=O)N1CCCN(C(=O)C2Cc3ccccc3CN2C)CC1 (stereo not drawn) | -0.0278 |
| NC(=O)c1csc(N2CCCC(c3n[nH]c(=O)n3-c3ccccc3)C2)n1 (stereo not drawn) | -8.892 |
| Cc1cc2n(n1)CC(CNC1CCN(c3ccc(F)cc3)CC1)CN2 (stereo not drawn) | 8.147 |
| O=C(c1cccs1)N1C[C@H]2CC[C@@]3(N=C(c4ccccc4)NC3=O)[C@H]2C1 | 7.494 |
| COc1cc2c(cc1CNCc1cccnc1OC)OC(C)C2 (stereo not drawn) | 4.577 |
| CC(NC(=O)c1cc2n(n1)CCCN(C)C2)c1cn2ncsc2n1 (stereo not drawn) | 2.374 |
| CCOc1ncccc1CNC(=O)c1csc(Br)c1 | -22.46 |
| Cl.NCCNS(=O)(=O)Cc1ccc(Br)cc1 | -57.57 |
| COCc1nc(C(=O)NS(=O)(=O)c2ccc(F)c(F)c2)cs1 | -13.23 |
| CN(C)C(=O)N1CCCC(C(=O)N(C)CCCc2cnn(C)c2)C1 (stereo not drawn) | 4.306 |
| CCCN1CCC(NC(=O)NCCc2nc(CC)c(C)s2)CC1 | 16.1 |
| CCc1nnc(CN(CC)C(=O)CCc2scnc2C)o1 | -3.701 |
| CCOC(=O)c1ccc(CNC(=O)c2ccc(C)nc2)o1 | 18.5 |

| SMILES | Percent Effect [%] |
| --- | --- |
| Cc1cccc(C(C)NCC2CCS(=O)(=O)CC2)c1 (stereo not drawn) | -4.903 |
| CC(C)C(C)N(C)C(=O)COc1ccccc1C#N (stereo not drawn) | 106.3 |
| Cc1cc(C(=O)N2C[C@@H]3COC[C@]3(COCc3cccnc3)C2)no1 | -1.047 |
| CCN(C(c1cccnc1)c1ccc(F)c(F)c1)S(C)(=O)=O (stereo not drawn) | 5.552 |
| COCC(=O)NC(c1ccc(Cl)cc1)c1noc(C)n1 (stereo not drawn) | 10.23 |
| Cc1ncsc1C(=O)N1CC(C)Sc2ccccc21 (stereo not drawn) | 0.6302 |
| O=C1CC2(CCN(Cc3ncc[nH]3)CC2)CN1Cc1cc(F)cc(F)c1 | 5.031 |
| O=C(O)C(F)(F)F.O=C(c1ccsc1)N1CCO[C@@H]2CN(Cc3ccco3)CC[C@@H]2C1 | 99.14 |
| CS(=O)(=O)c1ccc(NCc2ccccc2)cn1 | -7.161 |
| O=C(Cc1ccccc1)N1Cc2nccn2CC(CN2CCCC2)C1.O=C(O)C(F)(F)F (stereo not drawn) | 14.72 |
| CC(Nc1cccc(CN2CCOC2=O)c1)C(=O)NC(N)=O (stereo not drawn) | 6.904 |
| CNC(=O)c1ccc(NC(=O)NC(C)c2cc(C)oc2C)cc1 (stereo not drawn) | -7.2 |
| Cc1oncc1C(=O)N1CC[C@H]2[C@H]1CCN2S(C)(=O)=O | 102.2 |
| Cn1c(Cn2ccnc2)nnc1C1CCN(C(=O)c2cccnc2)CC1 | 92.17 |
| Cc1noc(C)c1CS(=O)(=O)CC(=O)N(C)Cc1cccc(F)c1 | -54.06 |
| CSCc1cccc(S(=O)(=O)N2CCSCC2)c1 | 9.116 |
| Cc1cc2[nH]c(CN3CCOC(c4ccc(F)cc4)C3)cc(=O)n2n1 (stereo not drawn) | -0.7414 |
| CN1CCCC2(CCN(c3cccc(C(F)(F)F)n3)C2)C1=O (stereo not drawn) | -13.28 |
| COc1cccc(C2CCCN2C(=O)c2cc3c(nc2OC)CCC3)c1 (stereo not drawn) | -14.5 |
| O=C(O)C(F)(F)F.O=C(O)C(F)(F)F.O=C(c1ccncc1)N1CCCn2c(CN3CCCC3)nnc2C1 | -6.384 |
| CC(NS(=O)(=O)N(C)C)c1cccc(-n2cccn2)c1 (stereo not drawn) | -7.408 |
| O=C1CCc2cc(S(=O)(=O)NCc3cc4n(n3)CCNC4)ccc2N1 | -63.18 |
| O=C(Cc1ccsc1)N1CCC(c2n[nH]c3nccnc23)CC1 | 72.86 |
| COc1ccccc1CC(=O)NC(CC(=O)O)c1ccc(C)cc1 (stereo not drawn) | -6.3 |
| O=C(c1cncc(Br)c1)N1CCCc2ccc(F)cc21 | 6.203 |
| CC(C)(O)CN1CCN(C(=O)C2CSc3ccccc3O2)CC1 (stereo not drawn) | -0.7844 |

| SMILES | Percent Effect [%] |
| --- | --- |
| COc1ccccc1CN1C[C@@H]2CN(C(C)=O)CCO[C@@H]2C1.O=C(O)C(F)(F)F | 111.4 |
| Cc1ccccc1C(=O)N1C[C@@H]2C[C@@H](C)O[C@@H]2C1 | -6.005 |
| COc1cc(O)cc2c1C(=O)CC(c1ccc(O)cc1)O2 (stereo not drawn) | -2.59 |
| Cc1csc(C(=O)N2CCC(O)(CN3CCc4ccccc4C3)C2)c1 (stereo not drawn) | 114.3 |
| Cc1ncncc1C(=O)N1CCCC(Cc2nccs2)C1 (stereo not drawn) | 112.8 |
| Cc1ccc(C(NC(=O)Cc2nc3ncccn3n2)C2CC2)cc1 (stereo not drawn) | -15.47 |
| CN1C[C@@H](N)C[C@H]1c1nc(-c2ccc3c(c2)OCO3)no1 | -7.718 |
| Cc1n[nH]c(C)c1CNC(=O)NC1CCCCC1 | -5.785 |
| Cn1c(-c2ccccc2Cl)nc2cc(C(=O)NCC3(CO)CC3)cnc21 | 10.87 |
| COc1cccc(CNC(=O)N2CCN(Cc3cc(C)on3)CC2)c1 | -11.4 |
| Cn1ccnc1CN1CCN(CC(O)c2ccc(F)cc2)CC1 (stereo not drawn) | 154.5 |
| Cc1nc(C)c(C(=O)Nc2cnn(CC(=O)NC3CCCC3)c2)s1 | 111.4 |
| Fc1ccccc1CC1CCN(Cc2nccs2)CC1 | 9.425 |
| CCC(C)N1Cc2c(C(=O)N3CCCC3)nn(C)c2C1.O=C(O)C(F)(F)F (stereo not drawn) | 4.311 |
| O=C(NCc1ccccc1CN1CCC(O)CC1)Nc1ccncc1 | -8.548 |
| CCS(=O)(=O)c1ncc(CN(C)Cc2ccccc2OC)n1CCOC | -30.57 |
| O=C(CCc1ccccn1)N1CCCC1 | 132.5 |
| COc1ccc(C(=O)N2CC(c3ccncc3)C2)c(OC)c1OC | -3.767 |
| Cc1nn(CC(C)C)c(N(C)C)c1CNCc1cc2ccccc2[nH]1 | 5.6 |
| Cc1nc(Cn2c3c(ccc2=O)CCN(CC2CC2)CC3)cs1.O=C(O)C(F)(F)F.O=C(O)C(F)(F)F | 7.996 |
| CCS(=O)(=O)N1CCC(n2nc(-c3cc(C)oc3C)ccc2=O)CC1 | 128.2 |
| CNc1nc(C(=O)N2CCC3(CCCN(C)C3=O)C2)cs1 (stereo not drawn) | -18.85 |
| Cc1ccoc1C(=O)N1C[C@@H]2COC[C@]2(COCc2cccnc2)C1.O=C(O)C(F)(F)F | -8.448 |
| CC1c2ncc(CN3CCN(C)CC3)n2CCN1Cc1ccsc1.O=C(O)C(F)(F)F.O=C(O)C(F)(F)F.O=C(O)C(F)(F)F (stereo not drawn) | 104.7 |
| Fc1ccc(CNc2ccccc2Cn2cncn2)cc1 | -15.58 |
